Screening data (PubChem BioAssay)
A selection: hits, their analogues and other compounds. The true share with any hit is near 0.82%.
GPT2 inh: blocks human glutamate pyruvate transaminase 2; Q8TD30; Recombinant GPT2, coupled pyruvate oxidase/HRP Amplex Red fluorescence; Potency, µM (series often up to 57.7 µM), usual class: inhibitors; 100,000 compounds, 0.25% hits; AID 1671188; also: nearly all actives have a fitted effect of over 60% in size
Target sequence (Q8TD30 whole entry, looked up): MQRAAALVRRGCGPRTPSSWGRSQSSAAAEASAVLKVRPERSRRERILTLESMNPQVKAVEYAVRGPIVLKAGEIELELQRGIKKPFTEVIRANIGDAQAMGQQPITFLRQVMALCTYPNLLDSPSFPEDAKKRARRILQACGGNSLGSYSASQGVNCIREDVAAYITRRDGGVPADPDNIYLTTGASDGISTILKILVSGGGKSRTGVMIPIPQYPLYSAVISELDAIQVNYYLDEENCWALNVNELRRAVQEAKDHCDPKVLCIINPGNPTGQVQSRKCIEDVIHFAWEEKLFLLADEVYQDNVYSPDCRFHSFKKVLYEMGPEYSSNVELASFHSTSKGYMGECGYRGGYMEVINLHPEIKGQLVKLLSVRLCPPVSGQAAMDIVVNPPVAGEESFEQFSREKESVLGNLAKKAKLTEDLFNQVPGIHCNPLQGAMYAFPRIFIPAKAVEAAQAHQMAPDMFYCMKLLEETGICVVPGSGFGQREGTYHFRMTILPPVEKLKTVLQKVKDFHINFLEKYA
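Fluorescence of coupled pyruvate oxidase/HRP/Amplex Red system (50uM Amplex, 30 min, dark) reports pyruvate formed by GPT2. Enzyme reaction: 10ng/uL GPT2, 2mM L-alanine, 250uM a-KG, 30 min room temperature, pH 7.5; 50uM AOA control.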
IP6K1 inhibitor: blocks human inositol hexakisphosphate kinase 1; Q92551; IP6K1 kinase, ADP-Glo luminescence, 2 h; active compounds read low; activity change, % (series mostly up to about 58 µM); 140,000 compounds, 0.81% hits; in the data active = activity change below about -25%
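ADP-Glo luminescence measures ADP made by human IP6K1 during a 2 h RT reaction with ATP/IP6 (mix at 1.3 mM/130 uM); top library doses 57.5 and 19.1 uM final.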
IP6K1 conf: human IP6K1 inhibition, confirmatory; shares compounds with IP6K1 inhibitor; recombinant IP6K1 kinase, ADP-Glo luminescence, 2 h; Potency, µM (series often up to 49 µM), usual class: inhibitors; 1,200 compounds, 13% hits; AID 1645852; also: nearly all actives have a fitted effect of over 65% in size
A number is an active result; i = inactive; ? = inconclusive; nt = not tested or not shown; ! = a repeat was not active; [ ] = dose if it differs, or a comment. Unless noted, calls follow the shape of the dose curve; as a rule, active = well fitted curve in the direction sought with a large enough effect; inconclusive = small, poorly fitted or top-dose-only effect, or another doubt; inactive = no such curve, though single readings can be large; an effect the other way counts as inactive or inconclusive.

SMILES	GPT2 inh	IP6K1 inhibitor	IP6K1 conf
CN1Cc2ncnc(NCCc3ccc(F)cc3)c2CN(c2ccc(Cl)cc2)C1=O	i	-29	i
O=Cc1cccc(-c2ccc(F)cc2F)c1	i	i	nt
Cc1ccc2c(c1)C(=O)C(=O)N2Cc1ccc(OC(C)C)cc1	nt	-38.3	i
COc1ccc(CNC(=O)C2CCN(S(=O)(=O)c3cn(C)cn3)CC2)cc1	nt	i	nt
Cc1oc(-c2ccc(C(=O)NCc3ccc(N(C)C)cc3)cc2)nc1COc1ccccc1	nt	-25	i
O=S(=O)(c1ccccc1)c1nc(-c2cccs2)oc1N1CCCCC1	nt	-36	i
Cc1ccc(Cl)cc1NC(=O)N1CCN(C)c2ncccc21	nt	i	nt
CCOc1ccc(CN2CCN(Cc3ccc4c(c3)c3ccccc3n4CC)CC2)cc1	nt	-32	i
COc1nc2c(cc1CNC(=O)CC1CCCCC1)C(=O)N(C1CCCC1)C2	i	i	nt
CCOc1ccccc1NC(=O)N1CCC(Oc2ccccc2-c2nc(C)no2)C1 (configuration not stated)	i	i	nt
COc1ccc(-c2ccc3ncc(Nc4cnccn4)n3n2)cc1OC	?	i	nt
Cc1ccc(S(=O)(=O)Nc2cccc(-c3cn4cccc(C)c4n3)c2)cc1	nt	-26	i
Cn1ncc2c(C(=O)NCc3cccs3)cc(-c3ccccc3C(F)(F)F)nc21	nt	i	nt
Cn1ncc2c(C(=O)NCCc3ccc(Cl)cc3)cc(-c3ccccc3C(F)(F)F)nc21	nt	i	nt
O=C(CCn1nc(-c2ccc(Cl)cc2)ccc1=O)NCCc1ccccc1	nt	i	nt
Cc1ccc(S(=O)(=O)c2nc(-c3cccs3)oc2N2CCC(C)CC2)cc1	nt	i	nt
CC(C)c1nc2ccc(C(=O)NCCCN3CCN(c4ccc(F)cc4)CC3)cc2o1	nt	i	nt
COc1ccc(C(=O)N2CCC[C@H](n3c(=O)n(CC4CC4)c4cccnc43)C2)cc1F	i	i	nt
Cc1cccc2sc(N(CCN(C)C)C(=O)c3ccc4c(c3)OCCO4)nc12	nt	-35	i
CN(Cc1cccs1)c1nc(-c2ccccc2C(F)(F)F)nc2ccccc12	nt	nt	i
O=C(NCCc1ccccc1)c1ccc2nc(N3CCCCC3)sc2c1	nt	-31	i
CCN1C(C(=O)c2ccccc2)=C(OC(=O)C(C)C)c2ccccc2S1(=O)=O	nt	i	nt
CCOc1ccc2oc(=O)cc(CN3CCN(C(=O)c4ccc(Cl)cc4)CC3)c2c1	nt	i	nt
COCCNC(=O)CNC(=O)c1cccc(-c2ccsc2)c1	i	i	nt
CN1C[C@H](NCc2cccnc2)CCC[C@@H](C(=O)NC2CC2)CC1=O	i	i	nt
SMILES	GPT2 inh	IP6K1 inhibitor	IP6K1 conf
O=C(c1cc(Cl)ccc1F)N1CCN(C(=O)c2nnn3c2COC(c2ccccc2)C3)CC1 (configuration not stated)	i	-32.2	i
COc1ccc(CC(=O)N2CC(N3C(=O)c4c(c(C)nn4-c4ccccc4)C3C)C2)cc1 (configuration not stated)	nt	i	nt
O=C(Nc1ccc2nc3n(c(=O)c2c1)CCCCC3)c1cccc(C(F)(F)F)c1	nt	-25	i
COc1ccc(-c2ccc(C(=O)NC(C)C)c(Cl)c2)nn1	nt	i	nt
CC(C)Nc1ccc2nnc(-c3ccc(F)cn3)n2n1	i	-26	i
Cc1ccc(/C=C/c2onc(C)c2S(=O)(=O)N2CCC(C(=O)NCc3ccco3)CC2)cc1	nt	i	nt
c1cc(Cn2cccn2)cc(-c2cn(CC3CNCCO3)nn2)c1 (configuration not stated)	i	i	nt
CCCCC(=O)N1CCC(N(Cc2ccccc2)C2CCOCC2)CC1	i	i	nt
CCn1nccc1C(=O)N1CCC2(CC1)C(OC)CN2c1cccc(F)c1 (configuration not stated)	i	i	nt
Cc1cc(C(=O)N(C)C2CCc3nnc(C)n3CC2)c(C)n1Cc1ccco1 (configuration not stated)	i	i	nt
CC(C)C(CO)Nc1nc(Nc2cc(N)cc(Cl)c2)c2ncn(C(C)C)c2n1 (configuration not stated)	i	i	nt
COc1ccc(-c2csc(=Nc3ccccc3)n2CCO)cc1F	nt	-31.4	?
O=C1CO[C@H]2CN(c3ncccn3)C[C@H]2N1Cc1ccncc1	i	i	nt
Cn1cc(-c2cnn3c(N)c(Br)c([C@@H]4CCCNC4)nc23)cn1	i	i	nt
Cc1ccccc1CN1C(=O)c2ccccc2Sc2ccc(C(=O)O)cc21	nt	i	nt
Cc1noc(-c2ccc(N3CCC(C)CC3)c([N+](=O)[O-])c2)n1	nt	-36	?
COc1ccc(NC(=O)CSc2c3c(nc4ccccc24)CCC3)c(OC)c1	nt	i	nt
COc1ccc(C(=O)O[C@H]2CC(C)=CC[C@@]3(C)[C@@H](OC(C)=O)C[C@@](O)(C(C)C)[C@H]23)cc1	i	i	nt
O=C(c1ccc(N2CCCC2=O)cc1)N1CCC2(CC1)OCCCC2O (configuration not stated)	i	i	nt
